From PubChem
This is a sample that favours compounds with a hit; in the whole collection about 6% have one here.
D3 antag: antagonists of human D3 dopamine receptor; P35462; D3R cells, DiscoveRx beta-arrestin luminescence, antagonist mode; stronger effect = lower value; max response, negative = inhibition, %; 360,000 tested, 2.5% active; in the data active means max response below about -50%; inconclusive means no clear call, values can overlap the other calls
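Cells expressing the human receptor were seeded at 1500 cells/well, incubated overnight at 37 degrees C in 5% CO2, then exposed to library compounds with dopamine controls for 90 minutes at 37 degrees C before luminescent detection.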
D1 PAM: enhances dopamine response at the human D1 receptor; HEK293 TREx D1 cells, calcium flux, dopamine EC20 potentiation; potentiation, % at 10 µM; 360,000 tested, 0.036% active; P21728; AID 504651; in the data active means potentiation above about 30%
Target sequence (P21728 whole entry, looked up): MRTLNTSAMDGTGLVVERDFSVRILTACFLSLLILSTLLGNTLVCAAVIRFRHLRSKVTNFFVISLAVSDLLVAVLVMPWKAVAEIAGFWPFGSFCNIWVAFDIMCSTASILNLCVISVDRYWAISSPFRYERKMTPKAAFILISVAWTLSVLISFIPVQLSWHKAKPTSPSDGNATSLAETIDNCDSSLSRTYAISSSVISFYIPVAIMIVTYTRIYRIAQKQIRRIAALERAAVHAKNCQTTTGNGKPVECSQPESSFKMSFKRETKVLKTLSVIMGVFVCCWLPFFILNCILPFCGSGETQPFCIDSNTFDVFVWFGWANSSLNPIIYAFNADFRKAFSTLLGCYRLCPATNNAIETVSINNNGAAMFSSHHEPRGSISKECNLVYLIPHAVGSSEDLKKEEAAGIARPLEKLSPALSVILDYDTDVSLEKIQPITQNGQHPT
D1 antagonist: blocks dopamine activation of the human D1 receptor; P21728; HEK293 TREx D1 cells, calcium flux, dopamine EC80; stronger effect = lower value; activity change, negative = inhibition, % at 10 µM; 360,000 tested, 3.2% active; in the data active means activity change below about -30%
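Using tetracycline-induced force-coupled D1 Hek293 cells and a calcium dye, signals were followed for 180 s after compound, then for 180 s after EC80 dopamine, to detect inhibitors.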
Chronic BCR inh: inhibitors of chronic active B-cell receptor signaling; Potency, µM (doses to about 46.1 µM), usual class: inhibitors; ABC-DLBCL IkBa-CBG/CBR reporter, luminescence ratio, 4 h; 340,000 tested, 0.05% active; active means well fitted inhibition curve with a large enough effect in the signal ratio, with a control signal flat, not every such curve was filed as active; inconclusive means small, poorly fitted or top-dose-only effect, or effect the other way, or a change in a side signal; the % refers to the signal ratio
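Compounds up to 46 uM were incubated four hours with TMD8 cells whose green CBG68 luciferase is fused to IkappaBalpha; red CBR luminescence normalised the signal, and concentration-effect curves were fitted to fusion, red and ratio data.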
D3 ag: activates the human D3 dopamine receptor; P35462; D3R DiscoveRx beta-arrestin cells, luminescence, 90 min; max activation, %; 410,000 tested, 0.58% active; AID 652048; in the data active means max activation above about 30%
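Agonist-mode cell screen: cells plated at 1500/well and incubated overnight at 37 °C, then exposed to library compounds for 90 min at 37 °C. Detection reagent was added for 30–60 min at room temperature, and luminescence was read.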
D1 ag: human D1 receptor agonism | HEK293 T-REx D1 cells, calcium flux, agonist mode | activation, % at 2 µM | 360,000 tested, 1% active; in the data active means activation above about 30%
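Tetracycline-induced HEK293 TREx D1 cells, force-coupled to calcium signalling, were dye-loaded with a no-wash calcium kit. Compound was pin-added after a 10 s baseline. Fluorescence was read kinetically at 1 cycle/s for 180 s, with calcium rises flagged as agonism.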
Each line names hits and unclear results; the compound was inactive in the other large screens; ! = a repeat was not active.

COc1ccc(NC(=O)c2cccc3c(-c4ccc(OC)cc4C)coc23)cc1	none (no result: D1 PAM, D1 antagonist, Chronic BCR inh, D1 ag)
N#Cc1nc(Nc2cccc3ccccc23)nc(NC2CCCC2)n1	D1 antagonist -35 (no result: D3 antag, Chronic BCR inh, D3 ag)
CC(=O)Nc1ccc(N=Cc2c(O)c(C(=O)Nc3ccccc3)cc3ccccc23)cc1	Chronic BCR inh inconclusive, D1 ag 186
COc1ccc(C(=O)N/N=C/c2sc(N3CCOCC3)nc2-c2ccccc2)cc1OC	none
O=C(Nc1ccc(F)cc1)Nc1ccccc1NS(=O)(=O)c1cccs1	none
COc1cc(CCC(=O)OCC(=O)Nc2ccc(F)cc2F)cc(OC)c1OC	D1 antagonist -48
Cc1ccc(C(=O)NC2CCN(CCCC(=O)c3ccc(F)cc3)CC2)cc1	D1 antagonist -38
O=[S+]([O-])(c1ccc2c(c1)OCCO2)N1CCN([S+](=O)([O-])c2c(F)cc(F)cc2Br)CC1	none (no result: D3 antag, Chronic BCR inh, D3 ag)
CCN(CC)c1ccc2cc(-c3nc(-c4ccccc4)no3)c(=O)oc2c1	D1 antagonist -34.3, Chronic BCR inh inconclusive, D1 ag 316.8 (no result: D3 antag)
Cc1ccccc1N1CCN(Cc2ccc(Br)o2)CC1	D3 antag -58
COc1ccc(C(=O)Nc2nnc(S(=O)(=O)N(C)c3ccc(C)cc3)s2)cc1	none (no result: D3 antag, Chronic BCR inh)
COCCC(=O)N1CCC(Oc2ccc(C(=O)N3CCCC(OC)C3)cc2)CC1 (centres undefined)	D1 antagonist -35
COc1ccc(Cl)cc1C(=O)NCc1nnnn1-c1ccccc1	none (no result: D3 antag, Chronic BCR inh)
CC(OC(=O)c1ccccc1C(=O)N(C)C1CCCCC1)C(=O)NC1(C#N)CCCCC1 (centres undefined)	none
CCOc1ccccc1NC(=O)c1cn(C2CCCCC2)c(=O)c2c1c1ccccc1n2C	none (no result: D3 antag, Chronic BCR inh)
O=C(Nc1ccc(Cl)cc1C(F)(F)F)C(Sc1nnc(-c2cccs2)o1)c1ccccc1 (centres undefined)	Chronic BCR inh inconclusive
CCOc1ccccc1N1CCN(CC(O)COCc2cccs2)CC1 (centres undefined)	D3 antag -84.5
COC(=O)c1ccc(NC(=O)CCc2c(C)nn(-c3ccc(N4CCOCC4)nn3)c2C)cc1	none (no result: D3 antag, Chronic BCR inh)
O=C(NC1CCCC1)c1cc(=O)[nH]c2ccccc12	D3 ag 33
Cc1ccc2cc(C#N)c(N3CCCN(C(=O)C4CCCO4)CC3)nc2c1 (centres undefined)	D1 antagonist -44.1
O=[N+]([O-])c1ccc(S(=O)Cc2ccccc2)c([N+](=O)[O-])c1 (centres undefined)	D3 antag -102 (no result: D1 PAM, D1 antagonist, Chronic BCR inh, D1 ag)
CCCS(=O)(=O)NC(=O)C1(C)CCN(C(=O)c2ccccc2OC)C1 (centres undefined)	none (no result: D1 PAM, D1 antagonist, Chronic BCR inh, D1 ag)
COCCN1C(=O)CCC1(C)c1nnnn1-c1ccc2c(c1)OCCO2 (centres undefined)	none (no result: D1 PAM, D1 antagonist, Chronic BCR inh, D1 ag)
CCCCN1CCN=C1Nc1ccccc1	none
O=C(/C=C/c1cccc(F)c1)NCc1ccc2c(c1)OCO2	D1 antagonist -34.9
COc1ccccc1CNC(=O)c1cc(C)nn1-c1ccccc1	Chronic BCR inh inconclusive
COCC(=O)N1CCC2CC1c1c(-c3ccc(C(F)(F)F)cc3)cccc12 (centres undefined)	D3 antag inconclusive (no result: D1 PAM, D1 antagonist, Chronic BCR inh, D1 ag)
O=C1OC(c2cccs2)Sc2ccccc21 (centres undefined)	none (no result: D1 PAM, D1 antagonist, Chronic BCR inh, D1 ag)
OC(COCc1cccs1)CN1CCN(c2ccccn2)CC1 (centres undefined)	D3 ag 57.0
CC[C@H](C)C(C(=O)N1CCN(C(=O)OC(C)(C)C)CC1)n1cc(C(Cc2ccc(O)cc2)NC(=O)OC(C)(C)C)nn1 (some centres undefined)	D3 ag 52
CCNc1nc(NCc2ccc(F)cc2)c2cnn(C)c2n1	none (no result: D3 antag, Chronic BCR inh)
CC(C)NC(=O)Cn1nc(N2CCN(c3ccccc3)CC2)ccc1=O	none (no result: D3 antag, Chronic BCR inh)
OC(c1cccc(Cl)c1)c1ncc(-c2ccc(C(F)(F)F)cc2)[nH]1 (centres undefined)	none (no result: D1 PAM, D1 antagonist, Chronic BCR inh, D1 ag)
CCc1cccc(NC(=O)c2cnc(SC)nc2-c2ccccc2)c1	none (no result: D3 antag, Chronic BCR inh)
O=C(Cn1cc2c(n1)CCCC2)Nc1cc(C(F)(F)F)ccc1Cl	none (no result: D3 antag, Chronic BCR inh)
COCCCNC(=O)c1ccc(Cn2c(=O)c3ccccc3n(Cc3ccc(C)cc3)c2=O)cc1	none
O=C(O)CSc1nc2ccccc2n1Cc1ccccc1	none
O=C(CCC(=O)OCC(F)(F)C(F)F)Nc1ccc(Cl)cc1	none
CC(C)NC(=O)Nc1ccc2c(c1)C(=O)N([C@H](C)CO)C[C@H](C)[C@@H](CN(C)Cc1ccc3c(c1)OCO3)OCCCC[C@@H](C)O2	none (no result: D1 PAM, D1 antagonist, Chronic BCR inh, D1 ag)
Cc1sc2ncnc(N3CCC(C(=O)Nc4cc(Cl)ccc4Cl)CC3)c2c1C	D3 ag 42
Cc1ccccc1OCC(O)Cn1c2ccccc2c2ccccc21 (centres undefined)	D3 ag 46
CCc1ccc(NC(=O)c2ccc3c(O)c(S(=O)(=O)c4ccccc4)c(=O)[nH]c3c2)cc1	none (no result: D3 antag, Chronic BCR inh)
CCOC(=O)[C@]12CCCC=C1N(CCC1=CCCCC1)C(=O)[C@H](CC(=O)NCCCN1CCCC1=O)C2	none (no result: D1 PAM, D1 antagonist, Chronic BCR inh, D1 ag)
Cc1cccc(Cl)c1OCCN1CCCC1	D3 antag inconclusive, D1 antagonist -41
CC1CCN(CCCCOc2ccccc2F)CC1	D3 antag -82, Chronic BCR inh inconclusive
CC(C)C[C@H]1CN=C(Nc2ccccc2)N1CC1CCCCCC1	D1 antagonist -31
CSc1ccc(CN2CCC(Cc3ccccc3)CC2)cc1	D3 antag -56
Cc1ccc2c(CNCc3ccc(C)o3)c(C(=O)O)n(Cc3ccc(F)cc3)c2c1	none (no result: D3 antag, Chronic BCR inh)
O=C(NCc1ccc(Cl)cc1)c1cc(S(=O)(=O)N2CCCCC2)c[nH]1	D3 antag -53.6
O=C1CCc2cc(OCCCCc3nnnn3C3CCCCC3)ccc2N1	D1 antagonist -42!, Chronic BCR inh inconclusive
O=C(COc1ccc(Br)cc1CO)Nc1ccc(F)cc1	none
Cc1cccc(C2(c3cccc(C)c3)CC2C(=O)Nc2ccc([N+](=O)[O-])cc2O)c1 (centres undefined)	D3 antag -70, D1 antagonist -33
CCC[C@@H]1C[C@@H](C(=O)N[C@@H]([C@H]2O[C@H](SC)[C@H](OP(=O)(O)O)[C@@H](O)[C@H]2O)[C@H](C)Cl)N(C)C1	none (no result: D3 antag, D1 PAM, D1 antagonist, Chronic BCR inh, D1 ag)
CCc1ccc(C(=O)CSc2nc3ccccc3c(=O)[nH]2)cc1	none
CC(C)(C)NC(=O)CN(C(=O)C1CSC(=O)C1)c1ccc2c(c1)OCCO2 (centres undefined)	D3 antag inconclusive, D1 antagonist -36
Cc1ccc(OC(=O)c2cccc(S(=O)(=O)N3CCN(C)CC3)c2)c(Br)c1	D1 antagonist -32
CCN1CCN(CCC(=O)Nc2ccccc2OC)CC1	D3 antag inconclusive
O=C(NCc1cccc(F)c1)c1ccc2nc(CCc3ccccc3)oc2c1	none (no result: D3 antag, Chronic BCR inh)
CCOc1ccc(NC(=O)CSC2=Nc3ccccc3C3=NC(CC(=O)NCc4ccc5c(c4)OCO5)C(=O)N23)cc1 (centres undefined)	D1 antagonist -30 (no result: D3 antag)
